Screening data as filed in PubChem.
Most compounds without a hit are left out; they make up all but 1.4% or so of the library.
EPAC2 agonist = activates human EPAC2 exchange factor | EPAC2 activation, biochemical qHTS; response scale: 100% = 6.5 mM cAMP response | Potency, µM (doses to about 154 µM), for inactives: at the top dose activation, usual class: activators | 0.079% of 360,000 active | AID 720711; further: nearly all actives have a fitted effect of over 50% in size
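Nucleotide exchange monitored as fluorescence drop when BODIPY-GDP leaves Rap1B. Reaction: 100 nM EPAC2, 250 nM RAP1B-BODIPY-GDP, 50 uM GDP, room temperature, kinetic read over 30 min. Activity expressed relative to 6.5 mM cAMP.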
USP1-UAF1 inh = blocks the human USP1/UAF1 deubiquitinase complex | 0.23% of 390,000 active | recombinant USP1/UAF1, Ub-Rhodamine cleavage fluorescence | O94782 | Potency, µM (highest dose often 57.1 µM), for the others: top-dose activity change, negative = inhibition, actives largely listed as inhibitors | AID 743255; further: on the % scale 0 is the no-effect control and ±100 the full control effect; nearly all actives have a fitted effect of over 60% in size
Target sequence (O94782 whole entry, looked up): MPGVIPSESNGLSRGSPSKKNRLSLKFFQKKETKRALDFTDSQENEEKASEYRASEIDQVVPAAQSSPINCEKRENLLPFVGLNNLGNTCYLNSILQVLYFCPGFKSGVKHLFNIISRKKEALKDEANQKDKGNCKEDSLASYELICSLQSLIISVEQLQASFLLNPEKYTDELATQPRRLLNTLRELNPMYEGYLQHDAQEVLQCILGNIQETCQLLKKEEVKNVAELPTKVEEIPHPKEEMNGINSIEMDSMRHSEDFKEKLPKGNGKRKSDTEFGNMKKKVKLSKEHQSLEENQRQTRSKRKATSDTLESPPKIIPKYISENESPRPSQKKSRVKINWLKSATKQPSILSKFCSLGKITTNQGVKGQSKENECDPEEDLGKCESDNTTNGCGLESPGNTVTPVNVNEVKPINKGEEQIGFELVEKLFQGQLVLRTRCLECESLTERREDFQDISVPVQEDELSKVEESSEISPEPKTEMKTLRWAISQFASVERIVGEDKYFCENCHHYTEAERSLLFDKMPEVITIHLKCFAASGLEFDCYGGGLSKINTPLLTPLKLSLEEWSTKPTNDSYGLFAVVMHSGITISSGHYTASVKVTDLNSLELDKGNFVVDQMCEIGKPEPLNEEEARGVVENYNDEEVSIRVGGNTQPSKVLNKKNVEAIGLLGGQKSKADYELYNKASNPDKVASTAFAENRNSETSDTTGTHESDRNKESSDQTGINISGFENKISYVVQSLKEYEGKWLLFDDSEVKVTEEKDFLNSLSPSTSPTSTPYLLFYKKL
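In this screen, compounds sit with the deubiquitinase complex (1nM) for 15 min at room temperature before Ub-Rho is added at 150nM final. Fluorescence rise is then followed for 6 reads every 60 seconds.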
EPAC1 antag = blocks human EPAC1 exchange factor; O95398; EPAC1 GEF assay, Rap1b-BODIPY-GDP exchange fluorescence; 0.14% of 360,000 active; Potency, µM (top dose mostly 115 µM), without a hit: at the top dose activity change, negative = inhibition, actives largely listed as inhibitors;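 further: plate controls were vehicle for no effect and positive control for full effect; nearly all actives have a fitted effect of over 50% in size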
BRCA1 expr act = activators of BRCA1 expression. MCF7-BRCA1-FFLuc reporter, luminescence, 48 h; response scale: scaled: vehicle 0%, 10 µM genistein 100%. Potency, µM (titrated, usually from 46.1 µM), inactives show top-dose activation, hits mostly activators. 1.1% of 380,000 active. AID 624202; further: nearly all actives have a fitted effect of over 80% in size
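48 h compound treatment of MCF7-BRCA1-FFLuc cells (phenol-red free MEM, 37 °C), then 15 min with luciferase substrate and luminescence imaging.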
EPAC2 antag = blocks human EPAC2 exchange factor. Q8WZA2. EPAC2 GEF exchange of Rap1B-BODIPY-GDP, fluorescence. Potency, µM (highest dose often 114 µM), for the others: at the highest dose activity, negative = inhibition, actives largely listed as inhibitors. 0.18% of 360,000 active; further: on the % scale 0 is the no-effect control and ±100 the full control effect; nearly all actives have a fitted effect of over 45% in size
EPAC1 agonist = agonists of human EPAC1; Potency, µM (highest dose often 154 µM), inactives show top-dose activation, hits mostly activators; O95398; AID 720707; 0.073% of 360,000 active; EPAC1 agonist qHTS, biochemical assay; response scale: 100% = response to 6.5 mM cAMP; further: nearly all actives have a fitted effect of over 60% in size
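Fluorescent GDP-exchange assay: 100 nM EPAC1 with 250 nM Rap1B preloaded with BODIPY-GDP and 50 uM GDP; compounds tested as concentration series, 5 min at room temperature, then read every 5 min for 30 min (ex 480/em 540 nm); normalized to 6.5 mM cAMP.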
An asterisk follows results filed as active; i = inactive; ? = inconclusive; nt = no result shown. The call rests on the fitted dose curve; in most records, active means well fitted curve in the direction sought with a large enough effect; inconclusive means small, poorly fitted or top-dose-only effect, or another doubt; inactive means no such curve, though single readings can be large; an effect the other way counts as inactive or inconclusive. Potency means the concentration at half of the fitted maximal effect.

SMILES	EPAC2 agonist	USP1-UAF1 inh	EPAC1 antag	BRCA1 expr act	EPAC2 antag	EPAC1 agonist
CN(C)c1ccc(N=Nc2cccc(F)c2)cc1	4%	-9%	-6%	1.6µM*	-24%	6%
COc1cc(CNc2ncnc3c2ncn3[C@H]2CN(Cc3cccc4ccccc34)C[C@@H](CO)O2)cc(OC)c1OC	-4%	nt	-16%	-65%	-3%	-9%
CC(C)(C)c1nnc(NC(=O)COc2ccc3c(c2)OCO3)s1	0%	-7%	-26%	2.5µM*	-3%	-46%
CC(C)CCNC(=O)c1c(CSc2ccc(Cl)cc2)noc1C(=O)NCc1ccccc1	8%	-17%	-8%	17%	-13%	-10%
C/C(=N\NC(=O)c1cccs1)c1cccnc1	11%	1%	-19%	?	3%	13%
COc1cc(NS(=O)(=O)c2ccc(Nc3nc(-c4ccccc4)cs3)cc2)nc(OC)n1	-1%	-23%	79µM*	-3%	-6%	-2%
Cc1cc(S(=O)(=O)N2CCN(CC(=O)N(C)Cc3ccccc3)CC2)ccc1Br	5%	-21%	-11%	-28%	-2%	63µM*
O=C(NNS(=O)(=O)c1ccc(C(F)(F)F)cc1)c1cnn(-c2ccccc2)c1C(F)(F)F	-3%	-21%	-7%	3%	-10%	2%
O=C1c2ccccc2-c2onc3ccc(NCCCn4ccnc4)c1c23	-86%	28µM*	335%	-53%	406%	100µM*
CC(=O)Oc1oc(-c2ccccc2)nc1C=Nc1ccc(N(C)C)cc1	18%	25µM*	7%	-10%	35%	4%
COc1cc(C(=O)Nc2nc3nc(-c4ccccc4)cc(=O)n3[nH]2)cc(OC)c1OC	nt	2%	nt	nt	nt	nt
Cc1c2cc(O)c(=O)cc-2oc2cc(O)c(O)cc12	i	?	82%	-18%	?	-276%
Cc1ccc(C(c2sc3nc(-c4ccco4)nn3c2O)N2CCC3(CC2)OCCO3)cc1 (stereo not given)	nt	-5%	nt	nt	nt	nt
CCOc1ccc(/C=N/NC(=O)c2ccccc2O)cc1CN1CC2CC(C1)c1cccc(=O)n1C2 (stereo not given)	1%	-27%	-18%	-29%	-22%	-9%
COc1ccc(-c2nnn(Cc3ccccc3F)n2)cc1	4%	-28%	-2%	4µM*	-1%	0%
O=C(OCC(=O)N1CCc2ccccc2C1)c1c(F)cccc1Cl	-2%	-7%	-2%	6.3µM*	-27%	2%
Nc1cc(Cl)nc(N/N=C/c2ccccc2[N+](=O)[O-])n1	3%	1%	-3%	11µM*	-5%	1%
CCCC(=O)OCc1cnc(C)c2oc(=O)c(C(=O)Nc3cccc(C(F)(F)F)c3)cc12	nt	-22%	nt	35%	nt	nt
Cc1ccc(CN(C)C(=O)COc2ccc(S(=O)(=O)N3CCCC3)cc2[N+](=O)[O-])c(C)c1	9%	-17%	-14%	-4%	2%	1%
O=C(Nc1ccc2oc(-c3ccccc3)nc2c1)c1cccnc1	13%	-18%	3%	2.8µM*	17%	-2%
O=C(O)CC(SCC(=O)Nc1ccc(Cl)c(S(=O)(=O)N2CCOCC2)c1)C(=O)O (stereo not given)	-5%	-15%	-22%	0%	-1%	-4%
Nc1nc(Nc2ccccc2)sc1C(=O)c1ccccc1	4%	-6%	-24%	-28%	-17%	15%
CCN(CC)C(=O)c1cc(-c2ccc(Br)cc2)on1	3%	-15%	3%	7.9µM*	-3%	2%
COc1cccc(NC(=O)c2ccc(CN3CCOCC3)cc2)c1	10%	-16%	0%	11µM*	4%	-4%
CNC(=S)Nc1ccc([N+](=O)[O-])cc1C	6%	-11%	-19%	-15%	3%	11%
CCOc1cc(/C=N/NC(=O)c2ccc(-c3csc(Nc4ccc(C)cc4)n3)cc2)ccc1OCC(=O)O	19%	-6%	40µM*	31%	-22%	?
